Test results taken from PubChem BioAssay (EPA / NIEHS).
Inconclusive results are not listed. Activity calls are given as the source filed them. Rule for the calls, unless noted: active = hit-call score of the fitted dose curve at least 0.9, where 1 is the maximum; inactive = score below 0.9.

Legend:
[1] = BSK_LPS_PGE2: BioMAP Diversity Plus: LPS Assay for Prostaglandin E2 (PGE2) Biomarker Activity (AID 2283082); settings: primary human HUVEC with PBMC; actives raise or lower the signal;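 for AC50: secreted prostaglandin E2 measured by ELISA in LPS-stimulated co-culture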
In short: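 Endpoint derived from bidirectional curve fitting versus DMSO of ELISA-measured PGE2 in LPS-stimulated human primary vascular co-culture (HUVEC with PBMC) harvested at 24 h.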

[2] = read-out: Macrophage colony-stimulating factor (MCSF), CSF1 (gene 1435); assay: BSK_LPS_MCSF: BioMAP Diversity Plus: LPS Assay for Macrophage colony-stimulating factor (MCSF) Biomarker Activity (AID 2283083); settings: primary human HUVEC with PBMC; actives raise or lower the signal
In short: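 HUVEC–PBMC co-culture, M-CSF measured by ELISA 24 h after chemical dosing. Fitted in both directions relative to DMSO as negative control; overt cytotoxicity assessed by SRB total-protein staining in parallel cultures.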

[3] = read-out: Tissue Factor, F3 (gene 2152); assay: BSK_LPS_TissueFactor: BioMAP Diversity Plus: LPS Assay for Tissue Factor Biomarker Activity (AID 2283084); settings: primary human HUVEC with PBMC; actives raise or lower the signal
In short: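 Human umbilical vein endothelial cells co-cultured with PBMC were dosed with compound. Cell-surface CD142 was measured by ELISA 24 h later. Activity was fitted bidirectionally against DMSO, with SRB total-protein staining in parallel cultures for cytotoxicity.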

[4] = read-out: Tumor necrosis factor (Homo sapiens) (UniProt P01375); assay: BSK_LPS_TNFa: BioMAP Diversity Plus: LPS Assay for Tumour Necrosis Factor alpha (TNFa) Biomarker Activity (AID 2283085); settings: primary human HUVEC with PBMC; actives raise or lower the signal
In short: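 Primary human vascular co-culture of HUVEC and PBMC; TNFa ELISA 24 h after treatment, analysed as increase or decrease relative to DMSO control.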

[5] = read-out: Vascular cell adhesion molecule 1 (VCAM1), VCAM1 (gene 7412); assay: BSK_LPS_VCAM1: BioMAP Diversity Plus: LPS Assay for Vascular cell adhesion molecule 1 (VCAM1) Biomarker Activity (AID 2283086); settings: primary human HUVEC with PBMC; actives raise or lower the signal
In short: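 Primary human vascular co-culture (umbilical vein endothelium plus PBMC) stimulated with LPS received chemical; 24 h later VCAM-1 was read by ELISA. Overt cytotoxicity was assessed by sulforhodamine B staining of parallel cultures at the same time point.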

CD38, CD38 (gene 952) = assay: BSK_SAg_CD38: BioMAP Diversity Plus: SAg Assay for CD38 Biomarker Activity (AID 2283087); settings: primary human HUVEC with PBMC; actives raise or lower the signal
In short: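 Fluorescence ELISA of cell-surface CD38 served as the read-out, with either increase or decrease fitted against DMSO controls. Cells were a human umbilical vein endothelium plus PBMC co-culture under SEB/TSST-1 stimulation, measured 24 h after dosing.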

CD40, CD40 (gene 958) = assay: BSK_SAg_CD40: BioMAP Diversity Plus: SAg Assay for CD40 Biomarker Activity (AID 2283088); settings: primary human HUVEC with PBMC; actives raise or lower the signal
In short: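 HUVEC plus PBMC co-culture, superantigen-activated, with CD40 read by ELISA 24 h after dosing. Curves fitted in both directions against DMSO. Overt cytotoxicity checked by parallel SRB total-protein staining.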

CD69, CD69 (gene 969) = assay: BSK_SAg_CD69: BioMAP Diversity Plus: SAg Assay for CD69 Biomarker Activity (AID 2283089); settings: primary human HUVEC with PBMC; actives raise or lower the signal;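 for AC50: cell surface CD69 protein quantified by ELISA with fluorescence detection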
In short: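 HUVEC co-cultured with PBMC were dosed with chemical, and CD69 was measured by ELISA with fluorescence read-out 24 h later. Bidirectional curve fitting used DMSO as negative control and activity baseline.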

[6] = read-out: Monocyte Chemoattractant Protein-1 (MCP1), CCL2 (gene 6347); assay: BSK_SAg_MCP1: BioMAP Diversity Plus: SAg Assay for Monocyte Chemoattractant Protein-1 (MCP1) Biomarker Activity (AID 2283090); settings: primary human HUVEC with PBMC; actives raise or lower the signal
In short: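 MCP-1 levels in the endothelial–PBMC SAg co-culture were quantified by ELISA at 24 h post-dosing; both increases and decreases versus DMSO scored. Cytotoxicity monitored by SRB total protein in parallel cultures.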

[7] = read-out: E-selectin (Homo sapiens) (UniProt P16581); assay: BSK_SAg_Eselectin: BioMAP Diversity Plus: SAg Assay for Eselectin Biomarker Activity (AID 2283091); settings: primary human HUVEC with PBMC; actives raise or lower the signal
In short: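 Human umbilical vein endothelial cells co-cultured with peripheral blood mononuclear cells, SAg system. E-selectin is measured by ELISA 24 h after dosing and fitted bidirectionally against DMSO. Cytotoxicity is checked by SRB staining of parallel cultures.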

[8] = read-out: Monokine induced gamma interferon (MIG), CXCL9 (gene 4283); assay: BSK_SAg_MIG: BioMAP Diversity Plus: SAg Assay for Monokine induced gamma interferon (MIG) Biomarker Activity (AID 2283092); settings: primary human HUVEC with PBMC; actives raise or lower the signal
In short: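 HUVEC plus human PBMC co-culture, chemicals dosed and MIG (CXCL9) quantified by ELISA at 24 h. Bidirectional curve fitting against DMSO as negative control and baseline, so both gain and loss of signal count as activity.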

[9] = BSK_SAg_PBMCCytotoxicity: PBMC Cytotoxicity Assessment in the BioMAP Diversity Plus: SAg Assay (AID 2283093); settings: primary human HUVEC with PBMC;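 note: PBMC viability measured as Alamar Blue reduction fluorescence at 546/580 nm; fitted both ways against DMSO so a hit may be loss or gain of signal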;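 for AC50: PBMC superantigen activated with SEB plus TSST-1 one hour after compound addition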
In short: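 Human umbilical vein endothelial cells co-cultured with PBMC; PBMC (75,000/well) pre-treated with compound 1 h, then activated with SEB and TSST-1 (20 ng/mL final each) for 90 h. Alamar Blue added 6 h, fluorescence 546/580 nm; bidirectional fit versus DMSO.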

[10] = read-out: Interleukin-8 (IL8), CXCL8 (gene 3576); assay: BSK_SAg_IL8: BioMAP Diversity Plus: SAg Assay for Interleukin-8 (IL8) Biomarker Activity (AID 2283094); settings: primary human HUVEC with PBMC; actives raise or lower the signal
In short: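 In this co-culture of human umbilical vein endothelium with peripheral blood mononuclear cells, IL-8 is assayed by ELISA at 24 h. DMSO serves as baseline for bidirectional curve fitting.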

[11] = BSK_SAg_Proliferation: Cell Proliferation Assessment in the BioMAP Diversity Plus: SAg Assay (AID 2283095); settings: primary human HUVEC with PBMC;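 note: relative cell number as total protein by SRB absorbance in sub-confluent culture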
In short: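 Readout is SRB-stained protein (560 nm) in a primary human HUVEC and PBMC co-culture; sub-confluent cultures are read at 96 h. Activity is fitted bidirectionally using DMSO as baseline.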

[12] = BSK_SAg_SRB: Viability Assessment in the BioMAP Diversity Plus: SAg Assay (AID 2283096); settings: primary human HUVEC with PBMC;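 note: cells read one day after compound addition; hits may be either gain or loss of signal compared with DMSO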
In short: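 Endothelial/PBMC primary human co-culture; compound 24 h; fix 10% TCA, stain 0.1% SRB, A560; protein content as cytotoxicity proxy; bidirectional curve fit, DMSO = baseline.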

[13] = molecular target: human CYP19A1, CYP19A1 (gene 1588) (UniProt P11511); assay: NVS_ADME_hCYP19A1: NovaScreen (NVS) CYP450-related Enzyme Activity (ADME) Assay for human CYP19A1 (AID 2283098; active = hit-call score of the fitted dose curve at least 0.9, where 1 is the maximum)
human CYP19A1, CYP19A1 (gene 1588), sequence (P11511 whole entry, looked up): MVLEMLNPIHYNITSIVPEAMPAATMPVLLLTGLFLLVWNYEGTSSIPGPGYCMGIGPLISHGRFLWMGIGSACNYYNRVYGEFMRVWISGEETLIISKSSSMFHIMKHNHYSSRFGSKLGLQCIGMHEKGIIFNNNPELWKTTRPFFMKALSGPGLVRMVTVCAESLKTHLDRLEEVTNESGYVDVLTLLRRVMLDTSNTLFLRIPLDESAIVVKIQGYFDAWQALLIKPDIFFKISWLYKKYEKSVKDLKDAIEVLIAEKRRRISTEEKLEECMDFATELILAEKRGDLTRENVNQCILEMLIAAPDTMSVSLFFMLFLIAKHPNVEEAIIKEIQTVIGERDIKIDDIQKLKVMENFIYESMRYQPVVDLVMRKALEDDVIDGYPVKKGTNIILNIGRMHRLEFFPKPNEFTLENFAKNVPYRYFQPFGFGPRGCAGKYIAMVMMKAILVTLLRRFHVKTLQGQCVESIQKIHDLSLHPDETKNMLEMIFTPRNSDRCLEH
In short: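 Cell-free enzyme assay with recombinant protein and a specific fluorogenic substrate, read by fluorescence intensity 0.5 h after dosing. Primary screen ran in duplicate at 10 uM; actives were retested in concentration series. Loss of signal versus acetonitrile baseline.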

[14] = molecular target: human CYP1A1, CYP1A1 (gene 1543) (UniProt P04798); assay: NVS_ADME_hCYP1A1: NovaScreen (NVS) CYP450-related Enzyme Activity (ADME) Assay for human CYP1A1 (AID 2283100; active = hit-call score of the fitted dose curve at least 0.9, where 1 is the maximum)
human CYP1A1, CYP1A1 (gene 1543), sequence (P04798 whole entry, looked up): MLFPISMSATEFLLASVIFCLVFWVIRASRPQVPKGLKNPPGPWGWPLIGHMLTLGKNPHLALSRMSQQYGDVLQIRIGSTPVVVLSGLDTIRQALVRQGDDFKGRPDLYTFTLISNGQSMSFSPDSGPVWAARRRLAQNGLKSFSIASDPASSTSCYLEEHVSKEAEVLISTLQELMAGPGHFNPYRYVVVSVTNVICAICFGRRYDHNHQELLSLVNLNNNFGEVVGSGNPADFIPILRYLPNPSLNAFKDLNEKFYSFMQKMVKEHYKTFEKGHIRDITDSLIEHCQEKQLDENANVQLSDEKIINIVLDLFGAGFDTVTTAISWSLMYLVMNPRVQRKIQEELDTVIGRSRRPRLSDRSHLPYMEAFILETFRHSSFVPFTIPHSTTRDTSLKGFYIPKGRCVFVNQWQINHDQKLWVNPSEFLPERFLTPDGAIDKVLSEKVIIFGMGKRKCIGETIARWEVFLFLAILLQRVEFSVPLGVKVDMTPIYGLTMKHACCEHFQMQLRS
In short: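 Recombinant CYP1A1 with a fluorogenic substrate, cell-free, read 1 h after dosing; acetonitrile as negative control. Single-concentration screen at 10 uM in duplicate, then concentration-response up to 20 uM for chemicals meeting ~30% inhibition threshold.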

[15] = molecular target: human CYP2B6, CYP2B6 (gene 1555) (UniProt P20813); assay: NVS_ADME_hCYP2B6: NovaScreen (NVS) CYP450-related Enzyme Activity (ADME) Assay for human CYP2B6 (AID 2283101; active = hit-call score of the fitted dose curve at least 0.9, where 1 is the maximum)
human CYP2B6, CYP2B6 (gene 1555), sequence (P20813 whole entry, looked up): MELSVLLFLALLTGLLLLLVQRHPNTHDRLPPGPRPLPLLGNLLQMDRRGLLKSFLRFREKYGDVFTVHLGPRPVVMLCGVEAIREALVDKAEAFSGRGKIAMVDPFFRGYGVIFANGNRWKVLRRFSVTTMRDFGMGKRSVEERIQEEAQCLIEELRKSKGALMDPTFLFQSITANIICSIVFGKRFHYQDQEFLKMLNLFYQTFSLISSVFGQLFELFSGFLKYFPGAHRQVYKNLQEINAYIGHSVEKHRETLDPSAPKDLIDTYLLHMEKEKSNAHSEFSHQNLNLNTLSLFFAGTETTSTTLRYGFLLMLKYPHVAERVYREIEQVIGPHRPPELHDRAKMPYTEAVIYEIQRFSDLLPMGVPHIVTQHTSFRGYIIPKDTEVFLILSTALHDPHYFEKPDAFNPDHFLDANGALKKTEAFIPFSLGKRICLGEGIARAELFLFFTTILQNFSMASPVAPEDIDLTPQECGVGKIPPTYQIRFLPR
In short: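 Recombinant human CYP2B6 with fluorogenic substrate, read by fluorescence intensity 1 h after dosing. Primary screen in duplicate at 10 uM, actives followed in concentration series; signal loss relative to acetonitrile control.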

[16] = molecular target: human CYP1A2, CYP1A2 (gene 1544) (UniProt P05177); assay: NVS_ADME_hCYP1A2: NovaScreen (NVS) CYP450-related Enzyme Activity (ADME) Assay for human CYP1A2 (AID 2283102; active = hit-call score of the fitted dose curve at least 0.9, where 1 is the maximum)
human CYP1A2, CYP1A2 (gene 1544), sequence (P05177 whole entry, looked up): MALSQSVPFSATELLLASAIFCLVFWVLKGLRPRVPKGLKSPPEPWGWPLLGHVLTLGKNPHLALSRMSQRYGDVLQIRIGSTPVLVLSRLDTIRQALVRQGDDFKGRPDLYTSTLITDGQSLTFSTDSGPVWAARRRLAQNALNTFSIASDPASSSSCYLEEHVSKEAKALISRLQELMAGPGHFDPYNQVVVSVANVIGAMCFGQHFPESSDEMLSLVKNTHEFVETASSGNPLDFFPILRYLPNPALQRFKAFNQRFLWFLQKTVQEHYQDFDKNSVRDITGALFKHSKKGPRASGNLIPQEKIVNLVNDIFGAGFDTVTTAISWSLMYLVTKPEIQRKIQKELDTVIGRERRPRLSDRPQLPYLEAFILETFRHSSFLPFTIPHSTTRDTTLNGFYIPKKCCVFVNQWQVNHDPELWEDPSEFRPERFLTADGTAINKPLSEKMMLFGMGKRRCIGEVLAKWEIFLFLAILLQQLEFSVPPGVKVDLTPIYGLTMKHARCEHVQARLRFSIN
In short: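 Recombinant human CYP1A2 from insect cells, cell-free, fluorogenic substrate; read 0.5 h after dosing with loss of fluorescence signal indicating inhibition. Primary screen in duplicate at 10 uM, acetonitrile as negative control.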

Measured: AC50

E-selectin (Homo sapiens), sequence (P16581 whole entry, looked up): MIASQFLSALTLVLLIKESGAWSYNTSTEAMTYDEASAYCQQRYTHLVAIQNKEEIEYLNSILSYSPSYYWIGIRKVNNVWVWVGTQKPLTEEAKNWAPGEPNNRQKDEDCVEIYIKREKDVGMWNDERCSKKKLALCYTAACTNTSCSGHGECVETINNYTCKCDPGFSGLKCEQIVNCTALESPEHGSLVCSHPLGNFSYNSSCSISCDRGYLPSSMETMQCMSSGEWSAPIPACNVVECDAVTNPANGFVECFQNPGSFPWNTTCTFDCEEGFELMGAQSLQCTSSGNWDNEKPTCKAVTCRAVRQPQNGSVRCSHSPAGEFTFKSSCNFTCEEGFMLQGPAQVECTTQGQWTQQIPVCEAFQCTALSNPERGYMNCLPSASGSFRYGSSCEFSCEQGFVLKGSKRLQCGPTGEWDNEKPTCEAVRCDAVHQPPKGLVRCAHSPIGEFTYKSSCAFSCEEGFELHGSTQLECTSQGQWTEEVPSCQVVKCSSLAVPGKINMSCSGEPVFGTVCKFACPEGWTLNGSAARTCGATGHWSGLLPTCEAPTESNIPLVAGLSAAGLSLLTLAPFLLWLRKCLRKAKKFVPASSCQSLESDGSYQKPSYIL
Tumor necrosis factor (Homo sapiens), sequence (P01375 whole entry, looked up): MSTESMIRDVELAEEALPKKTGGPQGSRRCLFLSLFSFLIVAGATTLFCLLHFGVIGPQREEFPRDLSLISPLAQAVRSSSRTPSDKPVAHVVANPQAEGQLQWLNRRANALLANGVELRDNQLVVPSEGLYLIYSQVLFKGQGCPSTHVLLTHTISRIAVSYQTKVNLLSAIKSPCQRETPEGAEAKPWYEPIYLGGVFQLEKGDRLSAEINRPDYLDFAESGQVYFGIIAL

Cc1cccc(Nc2cc(Cl)nc(SCC(=O)O)n2)c1C
not listed: [13] | [14] | [15] | [16]
inactive: all other assays above

Cc1ccc2ncccc2c1
not listed: [13] | [14] | [15] | [16]
inactive: all other assays above

COc1ccc(C)cc1N
not listed: [13] | [14] | [15] | [16]
inactive: all other assays above

Cc1ccc(C)c(C)c1
not listed: [13] | [14] | [15] | [16]
inactive: all other assays above

Cc1c(C(=O)O)c(O)cc2c1C(=O)c1c(O)c([C@@H]3O[C@H](CO)[C@@H](O)[C@H](O)[C@H]3O)c(O)c(O)c1C2=O
not listed: [8] | [14] | [15] | [16]
inactive: all other assays above

COc1cc(-c2nc(NC(=O)c3cc4cc(C)cc(C)c4n3CC(=O)O)sc2CCC2CCCCC2)c(OC)cc1Cl
active: [2] 4.31 µM | [3] 6.36 µM | [4] 10 µM | [5] 5.07 µM | CD38, CD38 (gene 952) 3.43 µM | CD40, CD40 (gene 958) 3.21 µM | CD69, CD69 (gene 969) 3.95 µM | [6] 2.78 µM | [7] 5.48 µM | [8] 4.63 µM | [9] 16.9 µM | [10] 16.9 µM | [11] 3.49 µM | [12] 3.85 µM

CCCCCC(=O)O
not listed: [1] | [13] | [14] | [15] | [16]
inactive: all other assays above

CCOc1ccc2c(c1)C(C)=CC(C)(C)N2
active: [1] 4.6 µM | [4] 3.97 µM | [9] 10.1 µM | [11] 24.8 µM | [15] 11.6 µM
not listed: [8] | [13]
inactive: all other assays above
